# S1P4 agonist: agonists of human S1P4 receptor | O95977 | S1P4-expressing cell line, agonist reporter assay | activation, % at 4.98 µM | 220,000 tested, 0.35% active; in the data active means activation above about 11%;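 further: 0% = DMSO vehicle and 100% = reference agonist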
# Target sequence (O95977 whole entry, looked up): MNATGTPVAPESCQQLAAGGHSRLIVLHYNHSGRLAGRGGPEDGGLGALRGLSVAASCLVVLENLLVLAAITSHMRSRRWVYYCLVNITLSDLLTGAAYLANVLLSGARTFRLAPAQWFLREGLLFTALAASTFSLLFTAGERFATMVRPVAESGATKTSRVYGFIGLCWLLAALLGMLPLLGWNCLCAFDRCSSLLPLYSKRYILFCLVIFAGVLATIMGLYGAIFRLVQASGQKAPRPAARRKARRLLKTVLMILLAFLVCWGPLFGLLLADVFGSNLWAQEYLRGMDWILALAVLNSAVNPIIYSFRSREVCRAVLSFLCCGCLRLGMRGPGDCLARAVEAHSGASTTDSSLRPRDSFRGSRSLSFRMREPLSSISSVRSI
# ROMK mod: modulators of human ROMK potassium channel | Tet-inducible ROMK, thallium flux fluorescence; actives lie on both sides | B-score at 10 µM | 130,000 tested, 2% active | AID 1918;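 active means signal ratio slope over the read window, or its plate-corrected B-score, at least 3 SD from the plate mean, either direction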;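 further: B-score of the F/F0 ratio slope over 7 to 12 s after thallium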
# S1P3 antag: antagonists of human S1P3 receptor | Q99500 | inhibition, % at 4.98 µM | 170,000 tested, 0.27% active | CHO S1P3 NFAT-BLA reporter, FRET fluorescence, antagonist mode;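 active means inhibition above the plate cutoff, the mean inhibition of test wells on that plate plus 3 SD, cut at about 28% in these data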;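 further: cells challenged with S1P at its EC80 of 0.8 µM; blue over green emission ratio from cleaved BLA substrate after 4 h stimulation; 0% = S1P-stimulated wells and 100% = unstimulated DMSO-only wells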
# Target sequence (Q99500 whole entry, looked up): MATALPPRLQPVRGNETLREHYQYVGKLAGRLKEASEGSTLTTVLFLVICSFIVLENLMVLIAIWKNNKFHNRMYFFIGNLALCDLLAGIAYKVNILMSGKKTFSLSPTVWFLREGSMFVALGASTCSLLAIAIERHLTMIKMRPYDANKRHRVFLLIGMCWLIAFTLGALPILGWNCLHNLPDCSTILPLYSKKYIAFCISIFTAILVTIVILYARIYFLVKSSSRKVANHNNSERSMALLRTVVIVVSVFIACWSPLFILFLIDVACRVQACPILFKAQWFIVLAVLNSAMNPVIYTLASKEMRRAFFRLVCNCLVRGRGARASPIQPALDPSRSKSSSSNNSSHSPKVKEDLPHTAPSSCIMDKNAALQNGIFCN
# S1P4 antagonist: blocks the human S1P4 receptor; O95977; S1P4-expressing cells, antagonist mode, reporter read-out; inhibition, % at 4.98 µM; 220,000 tested, 0.26% active; in the data active means inhibition above about 29%;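 further: 0% = wells stimulated with agonist and 100% = vehicle wells without agonist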
# KCC2 mod: KCC2 (human) Cl- transport modulation; Q9H2X9; KCC2 cells, thallium flux FluoZin-2 fluorescence; B-score of Tl+ flux slope (higher = more flux/activation; lower = inhibition) at 10 µM; 190,000 tested, 2.2% active;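 active means thallium flux slope and its plate-corrected score both differing from the plate sample mean at a set confidence after two filtering rounds, in either direction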;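 further: slope of fluorescence scaled to starting intensity during 10 to 20 s after thallium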
# RAM network inh: yeast RAM network inhibition. 190,000 tested, 1.8% active. inhibition, % at 50 µM. AID 868. S. cerevisiae dse1pr::URA3 reporter, 5-FOA growth OD615, 2 d; analog-sensitive cbk1-as2 kinase mutant strain;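 active means inhibition above a set limit, 3 SD over mean compound inhibition, cut at about 8.4% in these data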;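 further: 0% = DMSO-only wells with no growth and 100% = 10 µM 1-NA-PP1 full growth; inhibition rescues growth on 5-FOA so higher OD means more RAM inhibition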
# KCC2 sec1: KCC2 (human) modulation, secondary assay; shares compounds with KCC2 mod; 3,700 tested, 15% active; HEK293-KCC2, thallium flux, FluoZin2 fluorescence; active compounds read high; normalised thallium flux (F/F0 slope) at 10 µM;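 active means thallium flux slope above the same plate's solvent-only control mean plus 3 SD; inconclusive means the two replicate wells disagree; inactive means no significant difference from solvent-only control wells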
# KCC2 bumet counter: thallium flux persisting under bumetanide in KCC2 cells, counter-screen secondary assay; AID 1714; 3,700 tested, 49% active; shares compounds with KCC2 mod; HEK293-KCC2 + bumetanide/ouabain, thallium flux FluoZin2; active compounds read high; normalized thallium flux at 10 µM;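 active means thallium entry rate above the same plate's blocked-transporter control wells by more than 3 SD; inconclusive means the two repeat wells disagree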;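 further: raw slope of fluorescence over initial fluorescence between 10 and 20 s after thallium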
# KCC2 secondary2: confirmation of human KCC2 transport modulators; shares compounds with KCC2 mod; HEK293-KCC2, thallium flux FluoZin2 fluorescence; actives lie on both sides; F/F0 rise rate, 10–20 s post-thallium; normalized thallium flux at 10 µM; 3,700 tested, 23% active;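 active means thallium flux slope more than 3 SD above or below the plate's solvent-only control mean, mostly below; inconclusive means the two repeat wells disagreed; inactive means no significant shift from solvent-only controls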;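 further: raw slope with 0.1% DMSO as baseline and bumetanide as block control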
# HEK293 Tl flux: counter-screen for KCC2 modulators: effect in parental HEK293 cells. thallium flux rate (normalised fluorescence) at 10 µM. shares compounds with KCC2 mod. 3,700 tested, 46% active. AID 1716. thallium flux FluoZin2, ouabain; baseline-ratio fluorescence slope, 10–20 s after thallium;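 active means thallium flux rate significantly above the same plate's solvent-only control wells, beyond their mean plus 3 SD; inconclusive means the two replicate wells gave conflicting results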
# KCC2 ouabain: confirmation of human KCC2 modulators with ouabain; shares compounds with KCC2 mod; HEK293-KCC2, thallium flux FluoZin2 fluorescence; bidirectional: low = inhibitor, high = activator; raw Tl+ flux slope (below DMSO = inhibition, above = activation) at 10 µM; 3,700 tested, 48% active; AID 1717;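 active means thallium flux slope beyond 3 SD from same-plate DMSO control mean in most replicates, usually higher, sometimes lower; inconclusive means repeat tests gave conflicting results; inactive means no significant difference from controls in most replicates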;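 further: slope of initial-normalized fluorescence between seconds 10 and 20 after thallium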
# HEK293 Tl flux2: acts in parental HEK cells, second KCC2 counter-screen | shares compounds with KCC2 mod | HEK293 parental, thallium flux FluoZin-2 fluorescence slope | thallium flux slope at 10 µM | 3,700 tested, 33% active;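 active means thallium flux slope above the same plate's solvent-control mean plus 3 SD in both duplicate wells; inconclusive means duplicate wells that disagreed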;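 further: run without ouabain in cells lacking the KCC2 cotransporter; slope of fluorescence scaled to its starting value between 10 and 20 s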
# Starred values were filed as active, the others as inactive; ? = inconclusive; . = not tested or not shown. Rows were chosen to be rich in hits. Some 5.1% of all compounds tested hit in one or more screens of this group.
SMILES,S1P4 agonist,ROMK mod,S1P3 antag,S1P4 antagonist,KCC2 mod,RAM network inh,KCC2 sec1,KCC2 bumet counter,KCC2 secondary2,HEK293 Tl flux,KCC2 ouabain,HEK293 Tl flux2
O=C(NNC(=O)c1ccc(Oc2ccc(C3SCCS3)cc2)o1)c1ccc(Cl)cc1,-0.5,-0.509,9.5,8.1,5.4*,.,0.00812,0.0263*,0.0309,0.0101*,0.0316*,0.0103*
CC1CC1c1ccc(/C=C(\C#N)C(=O)Nc2ccc(Cl)cc2Cl)o1 (stereo unspecified),2.5,.,-1.9,-8.2,1.41,-0.2,.,.,.,.,.,.
Cc1ccc(S(=O)(=O)N2CCCC2C(=O)Nc2nc3c(s2)CCCC3)cc1 (stereo unspecified),-2.5,.,-15.3,-12.7,-3.17*,-0.6,0.00781,0.00533,0.0347,0.00677,0.0161*,0.0108
Cn1cc(/C=C2\SC(=O)NC2=S)c2ccccc21,2.1,.,-9.6,-3.5,21.2*,10.1*,0.013*,0.0276*,0.0295,0.0178*,0.034*,?
CC(=O)NCCOC(=O)Nc1cccnc1,0.9,0.33,-51.8,-1.3,7.18*,0.7,0.00592,0.00501,?,?,0.0185,0.0103
COc1ccccc1C(=O)NNC1=C(C(=O)C(F)(F)F)CCC1,-1.0,.,.,3.5,4.9*,0.3,0.0185,0.0444*,0.0428*,0.0378*,0.041*,0.0356*
CCCCCn1nnc2c(=O)oc3ccccc3c21,0.9,.,-13.3,-28.2,.,0.7,0.0141,0.00446,0.0228*,0.00529*,0.0105*,?
CC(C)NS(=O)(=O)c1ccc(CCC(=O)N2CCC(C(N)=O)CC2)cc1,0.2,0.074,-7.7,-3.2,-0.847,-0.2,.,.,.,.,.,.
CN(C)S(=O)(=O)c1ccc(C(=O)Nc2ccccc2F)cc1,0.8,0.672,.,-2.8,.,0.6,.,.,.,.,.,.
CCOC(=O)N1CCN(c2c(N3CCN(c4ccccc4F)CC3)c(=O)c2=O)CC1,0.8,.,9.4,-3.5,-0.0406,.,.,.,.,.,.,.
Cc1ccc(C(=O)NN2C(=O)/C(=C/c3cn(C)c4ccccc34)SC2=S)cc1,-1.7,0.0387,2.7,-4.7,-3.72*,6.3,0.00464*,0.00387,0.0255*,0.00512*,0.0253*,0.00889
CS/C(=C/[N+](=O)[O-])Nc1cccc2c1C(C)CC2(C)C (stereo unspecified),0.7,-0.801,-16.0,-4.1,-5.09*,0.7,0.00826,?,0.0316,0.00682,0.014*,0.0106
O=C(O)c1ccc(N=NNc2cccc([N+](=O)[O-])c2)cc1,1.3,-0.125,1.9,6.7,-0.48,3.4,.,.,.,.,.,.
COc1ccc(NC(=O)CN2CCN(C3c4ccccc4-c4ccccc43)CC2)cc1,-1.5,.,.,5.9,-1.22,1.6,.,.,.,.,.,.
CCc1cc2cccc(C)c2nc1SCC(=O)NNC(=O)c1ccco1,-1.3,.,.,-12.1,.,3.8,0.0096,0.0101*,0.0322,0.0115*,0.0215,0.0115
Cc1ccc(S(=O)(=O)N(C)c2nc3ccccc3[nH]c2=S)cc1,-1.3,.,-5.5,-37.3,88.6*,.,0.0387*,0.0866*,?,0.0648*,0.0651*,0.0192*
COc1ccc(C(=O)Nc2cccc3cccnc23)cc1OC,1.9,1.02,.,-16.4,-6.28*,1.7,0.00838,0.00526,0.0323,0.00666,0.0202,0.0101
O=c1c2cc3c(cc2[nH]c(=S)n1Cc1ccco1)OCO3,0.3,.,.,2.7,6.47*,1.8,?,0.0273*,0.0284,0.0121*,?,0.0103*
CN1CCN(c2ccc(Cl)cc2NC(=O)CCN2C(=O)c3ccccc3C2=O)CC1,-0.9,0.0903,-13.8,-0.5,-0.597,0.1,.,.,.,.,.,.
O=C1COc2ccc(C(=O)CSc3nc4ccccc4c(=O)n3-c3ccc(Cl)c(Cl)c3)cc2N1,0.0,-0.496,-11.0,5.5,2.48*,3.5,?,0.0188*,0.0327,0.0102*,0.0227,?
O=C(c1ccc(F)cc1)N1CCN(c2ccc([N+](=O)[O-])cc2-n2cccc2)CC1,-0.8,-0.0449,9.4,9.0,-3.72*,.,0.00925,0.005,0.0359,0.0069,0.0194,0.0111
COc1cccc(/C=N/NC(=O)c2c(C)nc3ccc(Br)cn23)c1O,2.0,.,12.4,-5.3,-3.37*,0.1,0.00692,0.0043,0.0275,0.00563,0.0158*,0.0088
O=C(O)c1cccc2c(-c3ccccc3)c(-c3ccccc3)[nH]c12,-0.9,1.41,-1.9,13.8,8.57*,.,0.00984,0.0229*,0.0358,?,?,0.0118
N#Cc1cccc(NC(=O)CN2C(=O)NC(Cc3ccccc3)C2=O)c1 (stereo unspecified),-1.0,.,-5.4,-0.8,-0.206,.,.,.,.,.,.,.
COc1ccccc1/C=C(\NC(=O)c1ccc(OC)c(OC)c1)C(=O)Nc1cc([N+](=O)[O-])ccc1C,1.3,0.0109,-3.0,-5.1,5.21*,5.3,0.0147,0.00455,0.028,0.00681,0.0166,0.00945
SMILES,S1P4 agonist,ROMK mod,S1P3 antag,S1P4 antagonist,KCC2 mod,RAM network inh,KCC2 sec1,KCC2 bumet counter,KCC2 secondary2,HEK293 Tl flux,KCC2 ouabain,HEK293 Tl flux2
CSC(=S)N/N=C/c1ccc(Br)cc1,0.6,2.03,-16.7,11.4,67.7*,3.7,0.0264*,0.0877*,0.0479*,0.0374*,0.0464*,0.0384*
COc1ccc([C@H]2[C@H](C(=O)OC(C)(C)C)N3N=Cc4ccccc4C3C23C(=O)c2ccccc2C3=O)cc1OC (stereo partly specified),-0.5,.,1.6,-23.7,-0.601,4.9,.,.,.,.,.,.
COc1ccc(-c2coc3cc(O)cc(O)c3c2=O)cc1,0.7,.,1.8,-22.0,-5.17,1.7,?,0.00625,0.0282,0.00695,0.016*,?
COc1cccc(C2=NN(S(C)(=O)=O)C(c3cccs3)C2)c1 (stereo unspecified),0.8,-0.0543,-9.3,-1.9,-0.97,1.1,.,.,.,.,.,.
CC(=O)c1c(C(C)=O)c(C)n(C2CCCCC2)c1C,-1.0,.,.,13.9,0.464,0.5,.,.,.,.,.,.
COc1ccc(CNC(=O)c2n[nH]c3ccccc23)cc1OC,2.0,0.0178,-9.6,-33.7,-0.109,2.5,.,.,.,.,.,.
CSc1ccccc1NC(=S)Nc1ccccc1C(F)(F)F,1.5,-0.0619,.,1.9,4.73*,1.6,0.00745,0.0115*,0.0328,0.0125*,?,0.0122
CN1CCN(C(c2ccc(F)cc2)c2nnnn2Cc2cccs2)CC1 (stereo unspecified),1.7,.,-31.3,-16.8,0.404,0.8,.,.,.,.,.,.
